Screening results deposited in PubChem BioAssay by National Center for Advancing Translational Sciences (NCATS).
Shown are actives, neighbours in structure and some others; about 7.3% of the full set was active somewhere.
SMN2 splice enh: increases expression of the SMN2 splice variant; HEK293 SMN2-luciferase splicing reporter, luminescence, 30-36 h; Potency, µM (highest dose often 46.1 µM), for the others: at the highest dose activity change, positive = activation, usual class: activators; actives 2.8% (n = 210,000); AID 1458; further: % of control where 0% means no effect; nearly all actives have a fitted effect of over 55% in size
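HEK293 cells carry an SMN2 minigene-luciferase reporter in which exon 7 inclusion puts luciferase in frame. Cells were seeded at 2000 cells/well, attached for 10-12 hours, then exposed to compounds for 30-36 hours at 37C before ONE-Glo luminescence.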
Rab9 promoter act: activates the Rab9 promoter; Potency, µM (highest dose often 9.22 µM), for the others: top-dose activation, negative = inhibition, hits mostly activators; Huh7 Rab9 promoter-luciferase reporter, luminescence, 24 h; actives 2.8% (n = 320,000); further: % of control where 0% means no effect; nearly all actives have a fitted effect of over 60% in size
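Stable Rab9-luc Huh7, 1500 cells/well, 2 h settle; cmpd in DMSO, 24 h, 37 °C/5% CO2; luciferase reagent 10 min RT; luminescence.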
FLuc counter: inhibits or activates purified firefly luciferase, miR-21 counter-screen; purified FLuc, Km substrates, luminescence inhibition; Potency, µM (top dose mostly 57.5 µM), inactives show at the highest dose activity change, negative = inhibition, usual class: inhibitors; AID 588342; P08659; actives 6.9% (n = 360,000);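 further: plate controls were vehicle for no effect and reference inhibitor for full effect; nearly all actives have a fitted effect of over 55% in size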
Target sequence (P08659 whole entry, looked up): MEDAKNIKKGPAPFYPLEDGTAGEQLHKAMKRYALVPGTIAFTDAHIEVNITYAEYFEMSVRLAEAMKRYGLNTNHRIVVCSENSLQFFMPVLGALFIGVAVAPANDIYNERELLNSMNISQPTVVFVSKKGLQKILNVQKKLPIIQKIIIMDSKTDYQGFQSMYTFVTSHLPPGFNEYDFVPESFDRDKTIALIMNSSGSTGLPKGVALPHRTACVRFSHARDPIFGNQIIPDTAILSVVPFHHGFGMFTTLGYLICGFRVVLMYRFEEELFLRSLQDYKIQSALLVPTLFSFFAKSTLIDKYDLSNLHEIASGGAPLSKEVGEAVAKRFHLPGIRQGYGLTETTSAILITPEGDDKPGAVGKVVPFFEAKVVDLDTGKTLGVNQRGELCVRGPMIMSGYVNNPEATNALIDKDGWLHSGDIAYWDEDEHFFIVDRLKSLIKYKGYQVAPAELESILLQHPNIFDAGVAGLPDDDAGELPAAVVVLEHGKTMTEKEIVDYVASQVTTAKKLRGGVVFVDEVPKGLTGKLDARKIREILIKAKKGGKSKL
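Purified P. pyralis luciferase (10nM final) with 10uM D-luciferin and 10uM ATP (Km levels) in 50mM Tris acetate pH 7.5, 10mM Mg acetate, 0.01% Tween-20, 0.05% BSA; qHTS 6-point titration, ~60 µM downward; luminescence read.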
NPC1 promoter act: activates the NPC1 promoter; Huh7 NPC1 promoter luciferase reporter, 24 h; AID 485313; actives 2.4% (n = 320,000); Potency, µM (titrated, usually from 9.22 µM), for the others: at the top dose activation, usual class: activators; further: % of control where 0% means no effect; nearly all actives have a fitted effect of over 60% in size
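Stable NPC1-promoter luciferase Huh7 line; cpd (DMSO) 24 h, 37 °C, 5% CO2; Amplite luciferase reagent 10 min RT; luminescence readout. qHTS format.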
KinaseGlo FLuc: blocks Kinase-Glo luciferase, a counter-screen artifact. Q27757. Kinase-Glo luciferase, ATP luminescence, 8 min. actives 0.28% (n = 200,000). Potency, µM (top dose mostly 38.3 µM), for inactives: top-dose activity change, negative = inhibition, hits mostly inhibitors. AID 1379; further: on the % scale 0 is the no-effect control and ±100 the full control effect; nearly all actives have a fitted effect of over 60% in size
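Inhibition of Kinase-Glo luciferase light generation was assessed at 10 uM ATP in pH 7.2 imidazole buffer, with luminescence measured after eight minutes at ambient temperature.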
* = called active by the depositor; ? = inconclusive; . = no result given; [ ] = dose if it differs, or a comment. The call rests on the fitted dose curve; in most records, active means well fitted curve in the direction sought with a large enough effect; inconclusive means small, poorly fitted or top-dose-only effect, or another doubt; inactive means no such curve, though single readings can be large; an effect the other way counts as inactive or inconclusive. Potency means the concentration at half of the fitted maximal effect.

SMILES	SMN2 splice enh	Rab9 promoter act	FLuc counter	NPC1 promoter act	KinaseGlo FLuc
CCN1CCN(C(=O)c2nn(-c3ccc(C)cc3)c(=O)c3c2c2ccccc2n3C)CC1	25µM*	1%	4%	6%	0%
CC(C)(C)C(=O)CSc1nc2ncc(Br)cc2[nH]1	.	0%	19µM*	3%	.
Nc1c(C(=O)c2cccs2)oc2ccccc12	?	27%	15µM*	?	-3%
O=C(Nc1ccccc1)C1CC(=O)N(Cc2ccccc2)C1 (configuration not stated)	.	5%	-2%	0%	.
Cc1ccc(-c2cc(N)n(-c3ccccc3)n2)cc1	11µM*	2.8µM*	1.7µM*	1.1µM*	?
Cn1nnnc1SCCNCc1cc(Br)ccc1OCc1ccccc1Cl	-66%	.	-2%	.	.
CN(C)/C=C(\C#N)c1nc2ccccc2[nH]1	13%	-2%	?	1%	-3%
Cc1ccc(-c2ccc(SCC(=O)c3ccccc3)nn2)cc1	6.3µM*	?	15µM*	?	-3%
N=C1S/C(=C\c2ccc(-c3ccccc3C(=O)O)o2)C(=O)N1c1ccc2c(c1)OCO2	.	-11%	9.5µM*	-4%	.
Cc1ccccc1C(=O)OCc1nnc(-c2ccc(Cl)cc2)o1	11%	21%	19µM*	-1%	-5%
CCN(CC)S(=O)(=O)c1ccc2nc(NC(=O)c3ccccc3OC)sc2c1	.	.	0%	.	.
Cc1nn(-c2ccccc2)c(C)c1/C=N/O	23%	14%	-2%	11%	-5%
Cc1ccc(CNC(=O)c2cccn2-c2nnc(N3CCCCC3)s2)cc1	.	.	-2%	.	.
O=C(Cc1ccccc1)Nc1ccc2oc(-c3ccncc3)nc2c1	13%	18%	-8%	8%	-3%
COc1cccc(CNC(=O)c2ccncc2)c1	.	0%	17µM*	4%	.
CCOC(=O)C1CCN(c2ccc(-c3cccs3)nn2)CC1	.	4%	0.76µM*	22%	.
CCCCOc1ccc(CNC(=O)c2cccc(NC(=O)N3CCSc4ncccc43)c2)cc1	.	.	-15%	.	.
COc1ccc(CCC(=O)Nc2cc3c4c(c2)CC(=O)N4CCC3)cc1	.	-6%	6%	0%	.
CCC(=O)Nc1ccc2nc(C)n(CC(=O)Nc3ccccc3)c(=O)c2c1	-25%	9%	-3%	-2%	10%
CCOC(=O)C1CCN(C(=O)c2cc3cc4cc(OC)ccc4nc3o2)CC1	11µM*	3.2µM*	?	?	4%
O=C(Nc1ccc(Br)c(C(F)(F)F)c1)c1ccc(C(F)(F)F)cc1	.	-3%	?	2%	.
O=C(NCc1cccs1)c1ccc(Cn2c(SCc3ccccc3)nc3cccnc32)cc1	.	.	6.7µM*	.	.
CC(=O)Nc1ccc(/C=N/Nc2nc3ccccc3s2)cc1	.	0.45µM*	0.95µM*	0.71µM*	.
COc1ccc(-c2cc(-c3ccccc3)nc(N3CCCC3)n2)cc1OC	?	0%	?	0%	-2%
CCCS(=O)(=O)N1CC(=O)N(c2ccc(C)c(Cl)c2)C(C)(C(=O)NC2CCCCCC2)C1 (configuration not stated)	.	.	1%	.	.
SMILES	SMN2 splice enh	Rab9 promoter act	FLuc counter	NPC1 promoter act	KinaseGlo FLuc
O=C1c2ccccc2-c2onc3c(Oc4ccccc4)cc(O)c1c23	11µM*	1%	?	9%	-11%
COc1ccc2nc(NC(=O)c3cccs3)sc2c1	.	0.28µM*	0.67µM*	0.32µM*	.
CCC1CCCCN1CC(=O)Nc1ccc2c(c1)OCCO2 (configuration not stated)	.	28%	24µM*	22%	.
COc1ccccc1NC(=O)COc1ccc2c(c1)OCO2	.	-39%	15µM*	?	.
CCCn1nnc2ccccc2c1=O	-1%	-4%	-6%	0%	-1%
COc1ccccc1NC(=O)c1nc(SCc2ccc(F)cc2)ncc1Cl	-5%	.	5%	.	.
Cc1ccnc(NC(=O)CNC(=O)Cc2cccc3ccccc23)c1	.	-1%	24µM*	6%	.
CC(=O)CCSc1ncnc2sc(-c3ccccc3)cc12	.	10%	1%	5%	.
CCOC(=O)N1CCN(C(=O)c2noc3c2COc2ccccc2-3)CC1	.	?	13µM*	?	.
CCOc1cccc2cc(-c3nc(-c4ccc(Cl)cc4)c(C)s3)c(=O)oc12	.	.	-1%	.	.
COc1ccc(CC(=O)Nc2cccc(-c3nnc(-c4ccco4)o3)c2)cc1	-18%	2%	-8%	0%	-5%
Cc1[nH]n(-c2ccccc2)c(=O)c1N=Nc1ccc2c(c1)OCO2	18µM*	?	6µM*	?	-1%
Fc1ccccc1-c1csc(-c2cccnc2)n1	.	?	15µM*	?	.
O=C(Nc1ccc2c(c1)OCCO2)c1ccc(Br)cc1	.	1.3µM*	1.1µM*	2.5µM*	.
O=C(CNC(=O)c1ccc(Cl)cc1Cl)OCC(=O)N1CCCC1	.	-5%	3%	1%	.
O=C(Nc1ccccc1OC(F)F)c1cc2c(s1)CCC2	25%	17%	21µM*	9%	-2%
COc1cn(CC(=O)Nc2ccc(C)cc2)c(CN2CCCCC2)cc1=O	.	.	-2%	.	.
Cc1ccc(/C=C/c2onc(C)c2S(=O)(=O)N2CCC(C(=O)Nc3ccccc3C(F)(F)F)CC2)cc1	.	.	2%	.	.
Cc1csc(NC(=S)NC(=O)c2ccccc2)n1	.	?	13µM*	?	.
CCN(CC)S(=O)(=O)c1ccc2c(c1)N(CC(=O)Nc1ccc(Cl)cc1)C(=O)C1CCCN21 (configuration not stated)	.	.	-3%	.	.
Cc1ccc(NC(=O)c2ccc(OC(F)F)cc2)cc1S(=O)(=O)N(C)C	-55%	0%	9.5µM*	8%	-6%
